# Results: PubChem BioAssay AID588335 (The Scripps Research Institute Molecular Screening Center, 2011)
# Among all 360,000 compounds or so, about 4,500 (1.2%) were called active. Shown is part of a subset that was picked to be rich in actives. Values without a mark were called inactive. Cut-off read from the data, not from the text of the source: active = inhibition above about 30%; inactive = the rest.
# Test: inhibition of GDH and TPI enzymes – biochemical, absorbance, full deck, artefact control for M. tuberculosis FBA inhibitor project, primary screen (AID 588335);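 note: 0% = DMSO wells and 100% = wells lacking the enzyme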
# Settings: GDH-TPI coupled enzyme counterscreen, NADH absorbance; at 4.8 µM; active compounds read high
row,Compound,inhibition
1,CC/C(=N\NC(=O)c1ccccc1Cl)c1ccc(Br)s1,16.7%
2,CCSc1nc2c(c(=O)[nH]1)C(c1cccnc1)C(C(=O)OC(C)C)=C(C)N2 (stereo not drawn),0.91%
3,CCCN(CC(=O)Nc1ccccc1C)C(=O)c1ccc2[nH]c3c(c2c1)CC(C)CC3 (stereo not drawn),18.2%
4,Cc1cn(C)c(=O)n(C)c1=O,-2.08%
5,CCc1ccc(/C=C2\SC(N3CCOCC3)=NC2=O)cc1,30.8% (active)
6,O=c1c2ccccc2c(-c2ccccc2)nn1-c1ccccn1,1.89%
7,Cc1ccc(OCCCC(=O)Nc2ccc(N3CCOCC3)cc2)cc1,-5.32%
8,Cc1cc(N2CCN(c3ccc(F)cc3)CC2)n2ncnc2n1,-5.36%
9,CCNC(=O)c1ccc(OCC(=O)Nc2ccc(F)cc2)c(OC)c1,0.63%
10,COC(=O)c1[nH]c2ccc(Br)cc2c1NC(=O)Oc1ccccc1,8.96%
11,CCOc1cc(/C=N/NC(=O)c2c(C)nc3ccc(Cl)cn23)ccc1O,52.2% (active)
12,CCn1cc(/C=C(\NC(=O)c2ccc(C)cc2)C(=O)NCCN2CCOCC2)c2ccccc21,40.6% (active)
13,COc1cccc(C2/C(=C(/O)c3ccc(F)cc3)C(=O)C(=O)N2CCN(C)C)c1 (stereo not drawn),10.2%
14,CCC(C)Sc1nc2c(cnn2-c2ccc(F)cc2)c(=O)[nH]1 (stereo not drawn),8.15%
15,COc1ccccc1C(=O)N/C(=C/c1ccco1)C(=O)Nc1ccc(C(=O)O)cc1,1.49%
16,CCOC(=O)c1sc(NC(=O)C(CC)Sc2nccn2C)nc1C (stereo not drawn),10.2%
17,O=C(O)CCn1cc(/C=C/C(=O)c2ccc(Cl)cc2)c(-c2cccc(Br)c2)n1,43.8% (active)
18,CC1(c2ccc(Cl)cc2Cl)NC(=O)N(CC(=O)Nc2cccnc2Cl)C1=O (stereo not drawn),0%
19,COc1ccc(OC)c(-n2cc3c(=O)n(C)c(=O)n(C)c3c2)c1,17.5%
20,C/C(=N\NC(=O)c1ccc(NS(=O)(=O)c2cccs2)cc1)c1ccc2ccccc2c1,32.1% (active)
21,O=C(Nc1cccc(F)c1)[C@@H]1CCCN1,-7.69%
22,CCN(CC)C(=O)CSc1nc2ccccc2n1CC(=O)N1CCN(c2ccccc2OC)CC1,-6.21%
23,COc1cc(/C=N/NC(=O)Nc2ccccc2)ccc1OCCOc1ccccc1C,18.8%
24,CCOC(=O)C1CCN(S(=O)(=O)c2ccc3c(c2)N(C)C(=O)CC(=O)N3C)CC1,6.72%

row,Compound,inhibition
1,O=C(Cn1nnc(-c2ccccc2)n1)N/N=C/c1ccc(-c2ccc(Cl)cc2)o1,11.2%
2,CCCCOc1ccc(C(=O)N/C(=C/C=C/c2ccccc2)C(=O)N2CCOCC2)cc1,20.1%
3,COc1cc(/C=N/NC(=O)c2cccnc2)ccc1OC(=O)c1cccc(Br)c1,7.96%
4,C[C@@H]1O[C@@H](OC[C@H]2O[C@@H](Oc3c(-c4ccc(O)cc4)oc4cc(O)cc(O)c4c3=O)[C@H](O)[C@@H](O)[C@@H]2O)[C@H](O)[C@H](O)[C@H]1O,17.6%
5,C[C@H]1CN([C@@H](C)CO)C(=O)CCCn2cc(nn2)CO[C@@H]1CN(C)S(=O)(=O)c1ccc(-c2ccccc2)cc1,5.15%
6,CC(C)OC(=O)c1ccc(COc2ccc3ccc(=O)oc3c2)o1,6.9%
7,CC(=O)c1ccc(OCCCC(=O)Nc2ccc(C)c(S(=O)(=O)N3CCOCC3)c2)cc1,7.22%
8,Cc1ccc(N=C2NC(=O)c3cccc([N+](=O)[O-])c32)cc1,13.5%
9,COc1ccc(/C=N/N=C/c2c[nH]c(=O)c(C#N)c2Nc2ccccc2)cc1,50.2% (active)
10,NS(=O)(=O)c1ccc(NC2=CC(c3ccc(F)cc3)N(c3ccc(S(N)(=O)=O)cc3)C2=O)cc1 (stereo not drawn),4.35%
11,CC(C)c1ccc(S(=O)(=O)N2CCN(C(=O)CN3C(=O)NC(C)(c4ccccc4)C3=O)CC2)cc1 (stereo not drawn),-2.79%
12,CCSC(C)CC1C/C(=N/O)c2c(C)noc2C1 (stereo not drawn),-6.62%
13,Cn1c(SCC(=O)N2CCOCC2)nnc1-c1ccc(NC(=O)c2ccccc2F)cc1,0%
14,COc1ccccc1/C=C/C=N/NC(=O)CN1CCN(Cc2ccccc2)CC1,49.7% (active)
15,CNC(=O)/C(=C\C=C\c1ccccc1)NC(=O)c1ccc([N+](=O)[O-])cc1,39.1% (active)
16,CCOc1ccc(NC(=S)NC(=O)/C=C/c2ccc(OC)cc2)c([N+](=O)[O-])c1,11.6%
17,Cc1cc(C)nc(N/N=C/c2c(CO)cnc(C)c2O)n1,16.2%
18,CCCOc1cccc(C(=O)NCCCNC(=O)c2cccnc2)c1,-5.19%
19,CCOc1ccc(C(C(=O)NCCOC)N(CCOC)C(=O)CCC(=O)Nc2ccccn2)cc1 (stereo not drawn),5.17%
20,Cc1nnc(SCc2cccc(Cl)c2)n(N)c1=O,-5.68%
21,CC(C)NC(=O)NCCCCCCS(C)=O (stereo not drawn),16.7%
22,O=C(Cc1ccsc1)N1CCN(S(=O)(=O)c2cc(C(F)(F)F)cc(C(F)(F)F)c2)CC1,6.47%
23,COc1cc(/C=N/NC(=O)c2cc(-c3ccccc3C)nc3ccccc23)cc(OC)c1O,76.5% (active)
24,OC(c1ccccc1)c1nc(/C=C/c2ccc(C(F)(F)F)cc2)cs1 (stereo not drawn),7.08%

row,Compound,inhibition
1,CC(C)CC1C(=O)N(Cc2cn(Cc3ccco3)nn2)CCS(=O)(=O)N1Cc1ccc(-c2ccc(Cl)c(Cl)c2)cc1 (stereo not drawn),-1.42%
2,CCNC(=S)N(CCN(CC)CC)Cc1cc2cc3c(cc2[nH]c1=O)OCO3,40.6% (active)
3,CC1(C(=O)NCc2ccc(F)c(F)c2)Cc2c(-c3ccc4c(c3)OCO4)ccnc2O1 (stereo not drawn),0%
4,Cn1c2ccccc2c2cc(/C=C(\NC(=O)c3ccccc3)C(=O)NCC(=O)O)ccc21,35.1% (active)
5,Nc1ccc(-c2nnc(-c3ccc(-c4ccccc4)cc3)o2)cc1,49.1% (active)
6,COc1ccc(/C=N/Nc2cc(N3CCOCC3)nc(C)n2)c(OC)c1,68.5% (active)
7,CSc1ccccc1NC(=O)CN(C)CC(=O)Nc1cccc(Br)c1,-2.5%
8,Cc1c(C(=O)NCCCc2ccccc2)cccc1[N+](=O)[O-],10%
9,Cc1cc(/C=N/Nc2ccc([N+](=O)[O-])cn2)c(C)n1-c1cccc(C(=O)O)c1,38% (active)
10,O=C1CCCC2=C1C(c1cccs1)n1nc(SCc3ccccc3)nc1N2 (stereo not drawn),19.9%
11,COc1cccc(/C=C/c2ccc3ccccc3n2)c1OC(C)=O,22.8%
12,COc1ccc(-c2cc(C(=O)NC(Cc3c[nH]c4ccccc34)C(=O)O)c(C)o2)cc1OC (stereo not drawn),1.44%
13,O=C1/C(=C/c2ccc3c(c2)OCO3)Oc2cc(OCC(=O)N3CC(O)C[C@H]3C(=O)O)ccc21 (stereo partly drawn),28.4%
14,O=C(NNS(=O)(=O)c1ccccc1C(F)(F)F)c1cc2ncc(C(F)(F)F)cc2s1,12.3%
15,C=CCCC(=O)Nc1nc(C)c(-c2csc(Nc3ccc(Cl)cc3)n2)s1,16.8%
16,Cc1nc(-c2ccccc2)sc1C(=O)/C=C/c1ccccc1,31.8% (active)
17,CCN(C[C@H]1N[C@@](CC)(C(=O)OC)[C@H]2C(=O)N(C)C(=O)[C@@H]12)C(=O)Nc1ccc(F)cc1,0%
18,O=C(COc1cc2oc(=O)c3c(c2cc1Cl)CCC3)NCCCN1CCOCC1,21.4%
19,COc1ccc(C(=O)Nc2ccc(C3(C#N)CCCC3)cc2)cc1OC,9.36%
20,O=C(CC(=O)c1cccnc1)c1ccccc1,31.5% (active)
21,CCOC(=O)c1sc(NC(=O)c2ccncc2)nc1C,39.2% (active)
22,O=S(=O)(c1ccc(SCc2ccc(Br)cc2)nc1)N1CCOCC1,0.32%
23,COC(=O)c1sc(NC(=O)COC(=O)C2CCC2)c(C(=O)OC)c1C,-0.7%
24,Cc1cc(=O)oc2c3c(cc(OCC(=O)NCc4ccccn4)c12)OC(C)(C)CC3,18.6%

row,Compound,inhibition
1,C=CCOc1ccc(/C=N/n2cncn2)cc1OC,19.5%
2,O=C(O)CCn1c(SCc2cc(=O)n3ccccc3n2)nc2ccsc2c1=O,7.77%
3,Cc1ccc(N2C(=O)C3C4C=CC(CC4)C3C2=O)cc1Cl (stereo not drawn),0%
4,OCC(O)C1OCOC(C(O)CO)C1O (stereo not drawn),3.51%
5,CC(C)NC(=O)C(c1ccc(F)cc1)N(C(=O)CCC(=O)Nc1ccccn1)c1ccccc1F (stereo not drawn),3.77%
6,COc1ccc(N2CCN(CCNC(=O)Nc3cc(Cl)ccc3Cl)CC2)cc1,5%
7,CCOc1ccc(CN(C)C(=O)c2ccc(=O)[nH]c2)cc1,1.51%
8,COc1ccccc1-n1c(O)c(C=NC2CC2)c(=O)[nH]c1=O,-4.18%
9,Cc1nc(-c2ccc(Cl)cc2)sc1C(=O)CBr,22.6%
10,O=C(c1ccc(Cn2cc([N+](=O)[O-])cn2)o1)N1CCCC1,-17.2%
11,C=CCn1c(Cn2nnc3ccccc32)nnc1SCC(=O)N/N=C/c1cc(Br)cc(OC)c1O,33.8% (active)
12,COc1ccc(C=C2CCC3C(CCCC34OCCO4)C2=O)cc1 (stereo not drawn),25.5%
13,CCc1cc(=O)oc2c(C)c(OCC(=O)N3CC[C@@]4(O)CCCC[C@H]4C3)ccc12,7.84%
14,COc1cccc(N2CCN(C3CC(=O)N(c4ccc(Cl)cc4)C3=O)CC2)c1 (stereo not drawn),-9.65%
15,Cc1cc(C)n(-c2nnc(C)n2NC(=O)c2cccc(Cl)c2)n1,-3.66%
16,FC(F)(F)c1ccc2c3n(nc2c1)CCN=C3c1ccc(Cl)cc1,9.17%
17,C1=C(N2CCOCC2)/C(=C/c2nc3ccccc3[nH]2)CC1,34.8% (active)
18,O=[N+]([O-])c1ccc2oc(-c3cccc(O)c3)nc2c1,15.8%
19,Cn1c(=O)[nH]c(=O)c2c1nc(NCCCn1ccnc1)n2Cc1cccc(Br)c1,33.2% (active)
20,CN(CC(=O)NCCc1ccc(S(N)(=O)=O)cc1)CC(=O)Nc1ccc(Cl)cc1,2.64%
21,COc1cc(/C=C/C(=O)OCC(=O)NCCCc2ccccc2)ccc1O,19.3%
